Sampled rows, rich in hits. Any-hit rate of the full collection: about 15%.
RORg inh: blocks mouse ROR gamma transcriptional activity; Drosophila S2 Gal4-RORgamma UAS-luciferase reporter, 20 h; P51450; Potency, µM (titrated, usually from 53.6 µM), hits mostly inhibitors; actives 5.4% (n = 310,000); further: nearly all actives have a fitted effect of over 60% in size
Target sequence (P51450 whole entry, looked up, the tested form may be a part): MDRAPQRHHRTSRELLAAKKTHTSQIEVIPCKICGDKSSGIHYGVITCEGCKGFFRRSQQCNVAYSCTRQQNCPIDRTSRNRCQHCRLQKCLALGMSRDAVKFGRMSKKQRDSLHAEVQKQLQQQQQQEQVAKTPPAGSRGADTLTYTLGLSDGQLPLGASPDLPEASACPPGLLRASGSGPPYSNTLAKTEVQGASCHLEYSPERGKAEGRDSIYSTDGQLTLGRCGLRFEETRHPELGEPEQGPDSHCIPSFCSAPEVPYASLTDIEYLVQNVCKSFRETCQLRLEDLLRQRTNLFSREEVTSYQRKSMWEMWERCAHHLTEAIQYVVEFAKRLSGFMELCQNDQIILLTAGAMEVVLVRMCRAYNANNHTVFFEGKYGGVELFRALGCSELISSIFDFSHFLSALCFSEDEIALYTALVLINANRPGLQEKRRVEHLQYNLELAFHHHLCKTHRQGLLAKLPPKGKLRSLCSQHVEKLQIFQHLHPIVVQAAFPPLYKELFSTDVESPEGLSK
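Using a luciferase readout, inhibitors were identified by reduced reporter activity in Drosophila cells coexpressing a copper-inducible Gal4–ROR gamma fusion and UAS-driven Photinus luciferase, incubated 20 hr after 700 uM copper sulfate.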
ELG1 repair inh: inhibitors of ELG1-dependent DNA repair in HEK293T cells; actives 2.3% (n = 330,000); AID 504467; Potency, µM (highest dose often 46.1 µM), actives largely listed as inhibitors; HEK293T ELG1-luciferase reporter, luminescence, 16 h; DNA damage induced by 5-fluorouridine; further: nearly all actives have a fitted effect of over 55% in size
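Quantitative HTS, concentration-response format. 2,000 cells/well co-treated with 5-fluorouridine and compound, 16 hr in 5% CO2 at 37 °C; ONE-Glo luminescence read after 30 min.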
VP16 counter: counter-screen for ROR gamma inhibitors: Gal4-VP16 reporter | Drosophila S2 Gal4-VP16 UAS-luciferase, luminescence, 20 h | Potency, µM (titrated, usually from 53.6 µM), most hits filed as inhibitors | actives 3.5% (n = 310,000) | AID 2546;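 further: Gal4-VP16 expression switched on by copper sulfate through the metallothionein promoter; nearly all actives have a fitted effect of over 50% in size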
DT40 TDP1 CPT: DT40-hTDP1 cell growth loss with CPT | AID 686979 | Potency, µM (highest dose often 46.2 µM), actives largely listed as inhibitors | chicken DT40 Tdp1-/-;hTDP1 cells + 20 nM CPT, ATP luminescence, 48 h | actives 12% (n = 420,000); further: nearly all actives have a fitted effect of over 55% in size
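Chicken DT40 Tdp1-/- cells stably complemented with human TDP1 were seeded at 400 cells/well in medium containing 20 nM camptothecin, exposed to pin-transferred compounds, and grown at 37 °C for at least 48 hr. Viability was read as ATP luminescence.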
12-LOX inh: ALOX12 (human) lipoxygenase inhibition; P18054; purified 12hLO, xylenol orange hydroperoxide absorbance; Potency, µM (highest dose often 108 µM), usual class: inhibitors; actives 1.1% (n = 580,000); AID 1671190
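Hydroperoxide product was detected by ferrous iron/xylenol orange as the 573 to 405 nm absorbance ratio. Arachidonic acid at 40 uM (final) was turned over for 30 min at room temperature by 150 nM human 12hLO, pH 7.0 Hepes buffer, after 15 min compound preincubation.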
DT40 TDP1 no CPT: qHTS for Inhibitors of human tyrosyl-DNA phosphodiesterase 1 (TDP1): qHTS in cells in absence of CPT; DT40 Tdp1-/- hTDP1 cells, no CPT, ATP luminescence, 48 h; Potency, µM (titrated, usually from 46.2 µM), actives largely listed as inhibitors; actives 15% (n = 420,000); AID 686978, 2013; further: nearly all actives have a fitted effect of over 55% in size
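Seeded 400 DT40-hTDP1 cells/well (vehicle DMSO, no 20 nM CPT); pinned compounds; ≥48 hr at 37 °C; CellTiter-Glo luminescence as viability measure.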
Hits are given with their value; i = inactive; ? = inconclusive; nt = no result given; [ ] = another dose, or the depositor's remark. The call rests on the fitted dose curve; in most records, active means well fitted curve in the direction sought with a large enough effect; inconclusive means small, poorly fitted or top-dose-only effect, or another doubt; inactive means no such curve, though single readings can be large; an effect the other way counts as inactive or inconclusive.

SMILES	RORg inh	ELG1 repair inh	VP16 counter	DT40 TDP1 CPT	12-LOX inh	DT40 TDP1 no CPT
CC1CN(C(=S)SCC(=O)c2ccc([N+](=O)[O-])cc2)CC(C)O1 (stereo not drawn)	i	i	i	2.6µM	i	5.2µM
CCc1n[nH]c(CC2CCN(C(=O)COc3ccc(C)cc3)CC2)n1	nt	nt	nt	nt	i	nt
COc1ccc(NC(=O)C[C@H]2C(=O)N(Cc3ccccc3)C[C@@H]2c2ccc(OC)cc2)cc1	nt	nt	nt	i	i	i
CCCC(=O)N1CC2(CCCN2CC2CC2)Cc2ccccc21 (stereo not drawn)	nt	nt	nt	nt	i[6.33 µM]	nt
COc1ccc(Cn2c(SCc3ccc(C(=O)NC4CCCC4)cc3)nc3cccnc32)cc1	nt	nt	nt	?	i	18.4µM
COCCN(Cc1cccs1)S(=O)(=O)c1cccc(C(=O)O)c1	nt	nt	nt	nt	i	nt
O=C(NC(=S)Nc1ccc(Cl)cn1)C12CC3CC(CC(C3)C1)C2	6.3µM	?	4µM	?	?	?
CN(C(=O)Cc1cccc(C(F)(F)F)c1)c1nc2ccccc2o1	nt	nt	nt	nt	i	nt
S=c1[nH]nc(Cc2cccs2)n1-c1ccccc1Cl	6.3µM	i	?	i	i	i
CCNC(=O)N1C[C@@H]2OCC(=O)N(C(C)C)[C@@H]2C1	nt	nt	nt	nt	i	nt
Oc1c(Cl)cc(Cl)cc1C1=NNC(c2ccc(Cl)cc2)C1 (stereo not drawn)	8.9µM	i	i	i	nt	?
O=c1n(-c2ccc(C(F)(F)F)cc2)nc2n1CCN(Cc1ccc(F)cc1)C2	nt	nt	nt	nt	i	nt
COc1ccc(OC)c2sc(N(Cc3cccnc3)C(=O)c3ccco3)nc12	nt	nt	nt	?	?	20.6µM
COc1cc(C)c2c(c1C)C[C@H](C(C)C(=O)N1CCSCC1)CC2 (stereo partly drawn)	nt	nt	nt	nt	i	nt
C1=CC2=NC34CCCCC3CC3=C(CCCC3)N4C2=CC1=NC1CCCCC1 (stereo not drawn)	nt	nt	nt	5.2µM	nt	5.2µM
O=C(Cc1cccc(NC(=O)C2CCCN(C(=O)CCc3ccccc3)C2)c1)Nc1cccc(C(=O)N2CCOCC2)c1 (stereo not drawn)	nt	nt	nt	?	i	?
CC(Cl)C(=O)NC(=O)NCc1ccccc1 (stereo not drawn)	nt	nt	nt	nt	i	nt
O=S(=O)(c1ccccc1)n1nc(-c2ccc(Cl)cc2)nc1NCc1ccccc1	nt	nt	nt	?	i	16µM
CCCOc1ccccc1/C=C1\SC(N2CCCCC2)=NC1=O	i	i	i	?	i	5.8µM
CCCC#Cc1ccc2c(c1)O[C@H](CN(C)C(=O)CC1CC1)[C@H](C)CN([C@@H](C)CO)S2(=O)=O	nt	nt	nt	?	?	18.4µM
COCCN1CCC(N2CCN(S(=O)(=O)c3ccc(C)cc3C)CC2)C1=O (stereo not drawn)	nt	nt	nt	nt	i	nt
CCCNC(=O)C1(C)CCN(CCC(=O)c2ccc(Br)cc2)C1 (stereo not drawn)	nt	nt	nt	2.6µM	?	3.3µM
CCc1nc2c(OCCC3CCCCC3)cccn2c1N(C)C(=O)c1ccccc1F	nt	nt	nt	?	i	?
O=C(C[C@H]1NC(=O)c2ccccc2NC1=O)NCCc1ccc(O)cc1	nt	nt	nt	nt	i	nt
COc1ccc(N(CC(=O)Nc2ccccc2OC)S(=O)(=O)c2ccccc2)cc1Cl	?	i	i	13µM	i	?
SMILES	RORg inh	ELG1 repair inh	VP16 counter	DT40 TDP1 CPT	12-LOX inh	DT40 TDP1 no CPT
CC(=O)N1Cc2ccccc2OC2(CCN(C(=O)c3ccnc(N)c3)CC2)C1	nt	nt	nt	nt	i[6.33 µM]	nt
CC(C)(C)c1ccc(OCC(O)CN2CCc3ccccc3C2)cc1 (stereo not drawn)	nt	nt	nt	8.2µM	?	16µM
CCCCN(C(=O)c1ccc2c(=O)n3c(nc2c1)CCCCC3)c1ccccc1	nt	nt	nt	nt	i	nt
CC(C)c1ccc(S(=O)(=O)N2CCN(Cn3ncc4ccccc4c3=O)CC2)cc1	nt	nt	nt	nt	i	nt
Cc1[nH]c2ccccc2c1/C=N/Nc1ccc([N+](=O)[O-])cc1S(=O)(=O)Nc1ccc(Cl)cc1	i	?	i	20.6µM	?	14.6µM
COc1ccc(NC(=O)c2cccc(S(=O)(=O)N3CCc4ccccc43)c2)cn1	i	8.2µM	?	i	i	?
CCC(C(=O)NCc1ccccc1)n1c(CSCCOc2ccccc2)nc2ccccc21 (stereo not drawn)	nt	nt	nt	23µM	i	?
NC(=S)N/N=C/c1c(Cl)cccc1Cl	nt	nt	nt	nt	i	nt
CC1CCN(c2ccc3nnc(CCC(=O)NC(C)CCc4ccco4)n3n2)CC1 (stereo not drawn)	nt	nt	nt	nt	i	nt
CCOC(=O)c1ccc(NC(=O)CC2OCCN(CC)C2=O)cc1 (stereo not drawn)	20µM	?	?	18.4µM	i	13µM
COc1ccc(NC(=O)CSc2ccc3ccccc3c2)cc1S(=O)(=O)N1CCCCC1	?	?	i	23µM	i	16µM
Nc1ccc(-c2ccc(N)c(O)c2)cc1O	i	nt	i	nt	nt	nt
CC(C)c1c(C(=O)N/N=C/C=C/c2ccccc2)nnn1-c1nonc1N	4.5µM	i	5.6µM	?	i	?
CC(CNC(=O)c1cc2ccccc2oc1=O)N(C)c1ccccc1 (stereo not drawn)	nt	nt	nt	nt	i	nt
COc1ccc(-n2c(SCC(=O)NCc3ccc(C)cc3)nc3n[nH]c(C)c3c2=N)cc1	nt	nt	nt	6.5µM	i	4.1µM
CCc1ccc(Oc2c(C(F)(F)F)oc3c(CN4CCN(C)CC4)c(O)ccc3c2=O)cc1	nt	nt	nt	?	i	26µM
C/C(=N\NC(=S)NC1CCCCC1)c1cccs1	?	i	0.79µM	13µM	?	10µM
C=C1SC(Nc2c(C)cccc2C)=NC12CCCCC2	4µM	i	2.2µM	?	?	?
CCOC(=O)N1CCC(NC(=O)c2ccc3c(c2)N=C(CC)c2ccccc2S3)CC1	?	?	i	?	i	?
COc1ccc(-c2nc(N3CCCCCC3)sc2C(=O)c2ccccc2)cc1	i	?	i	?	i	23µM
CCCC(=O)Nc1ccc(CNCc2c(C)cc(C)cc2C)cc1	nt	nt	nt	nt	i	nt
COc1cccc(CNC(=O)C(=O)NCC(c2cccs2)S(=O)(=O)c2cccs2)c1 (stereo not drawn)	nt	nt	nt	?	i	21µM
Oc1ccc(Nc2nc(-c3ccc(Cl)cc3)cs2)cc1	?	nt	14µM	nt	?	nt
CCc1cccc(NC(=O)c2n[nH]c(=O)c3ccccc23)c1	nt	nt	nt	nt	i	nt
COCc1cc(C)nc(SCC(=O)Nc2ccccc2C)c1C#N	i	i	i	7.31µM	i	5.8µM
C[C@]1(CO)[C@H]2Cc3sc(NC(=O)c4ccco4)nc3[C@@H](CC(=O)N3CCC(C(N)=O)CC3)[C@]2(C)CC[C@H]1O	nt	nt	nt	nt	i	nt
CCc1nc(Nc2ccncc2)c2oc3ccccc3c2n1	i	?	i	5.8µM	i	2.3µM
O=c1c2ccccc2cnn1CN1CCN(S(=O)(=O)c2ccc(Cl)cc2)CC1	nt	nt	nt	nt	i	nt
